This is a sample that favours compounds with a hit; in the whole collection about 12% have one here.
OTUD3 inh: inhibitors of human OTUD3 deubiquitinase; OTU domain-containing protein 3 (Homo sapiens), Q5T2D3; purified OTUD3, Ub-rhodamine fluorescence, 2 h; inhibition, % at 25 µM; actives 0.7% (n = 47,000); AID 1645858, 2021
Target sequence (Q5T2D3 whole entry, looked up, the tested form may be a part): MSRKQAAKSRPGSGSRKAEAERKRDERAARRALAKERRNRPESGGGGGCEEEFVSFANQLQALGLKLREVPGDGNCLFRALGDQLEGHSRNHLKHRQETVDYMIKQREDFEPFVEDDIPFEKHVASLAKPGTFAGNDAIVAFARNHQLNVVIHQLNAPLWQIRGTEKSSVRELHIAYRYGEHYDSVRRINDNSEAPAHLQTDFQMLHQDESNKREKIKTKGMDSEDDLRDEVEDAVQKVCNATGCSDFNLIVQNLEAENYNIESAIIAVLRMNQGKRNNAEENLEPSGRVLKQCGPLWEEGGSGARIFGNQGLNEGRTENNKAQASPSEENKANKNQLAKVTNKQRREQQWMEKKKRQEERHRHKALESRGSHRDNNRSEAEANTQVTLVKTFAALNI
USP30 inh: inhibitors of human USP30 deubiquitinase; Ubiquitin carboxyl-terminal hydrolase 30 (Homo sapiens), Q70CQ3; AID 1645860, 2021; inhibition, % at 25 µM; actives 5.3% (n = 47,000); purified USP30, Ub-rhodamine cleavage fluorescence
USP17 block: inhibitors of human USP17 deubiquitinase; Ubiquitin carboxyl-terminal hydrolase 17-like protein 5 (Homo sapiens), A8MUK1; purified USP17, Ub-rhodamine cleavage fluorescence, 3 h; inhibition, % at 50 µM; actives 6.5% (n = 47,000); AID 1645855, 2021
USP28 inh: inhibitors of human USP28 deubiquitinase; actives 3% (n = 47,000); inhibition, % at 25 µM; purified USP28, Ub-rhodamine cleavage fluorescence, 30 min; AID 1645857, 2021; Ubiquitin carboxyl-terminal hydrolase 28 (Homo sapiens), Q96RU2
Each line names hits and unclear results; the compound was inactive in the other large screens. No stated cut-off is given here; in the data, active means inhibition above about 30%; inactive means the rest.

O=C1c2ccccc2NC2(C(=O)Nc3ccc(Br)cc32)N1c1ccccc1 (stereo unspecified)	OTUD3 inh 76.3, USP28 inh 85.6
COc1ccc(Cn2ccc(-c3ccccc3)c(C#N)c2=O)cc1	none
Cc1ccc(CNC(=O)C2CCc3nc(N4CCOCC4)ncc3C2)cc1 (stereo unspecified)	none
CCN1C[C@H]2C3(CCN(C(=O)COC)CC3)CC[C@@]2(C(=O)N2CCCC2)C1	none
COc1cccc(NC(=O)Cn2c(=O)cc(-c3ccccc3)c3c(C)nn(-c4ccccc4)c32)c1	none
CCC(=O)Nc1cccnc1-c1ccc(C(=O)Nc2cccc(OC)c2)cc1	USP28 inh 57
O=C(Nc1cccc(Cl)c1)N1CCC(c2nc(-c3cccnc3)no2)CC1	none
COc1ccc(S(=O)(=O)N(C)C)cc1NC(=O)COC(=O)c1ccccc1	USP17 block 43
COc1ccc2c(c1)[nH]c1c(=O)n(Cc3cccnc3)cnc12	none
Cc1noc(-c2ccnc(-n3cnc(C(=O)NC4CCCCC4)c3)c2)n1	none
O=C(Nc1ccc2c(c1)OCO2)c1cccc(S(=O)(=O)N2CCCCCC2)c1	none
COc1ccc(CCNC(=O)c2ccc(Cn3c(=O)c4ccccc4n(Cc4cc(=O)n5ccccc5n4)c3=O)cc2)cc1OC	USP30 inh 50, USP17 block 66
CCOC(=O)N1CCC(NC(=O)c2cn(-c3ccc(C)cc3)nn2)CC1	USP17 block 60 (no result: USP30 inh, USP28 inh)
CN(Cc1nc2ccccc2s1)C(=O)c1ccc(=O)[nH]c1	none
COc1ccc2[nH]c3c(c2c1)CCN1C(=O)N(c2ccccc2C(=O)NCc2ccccc2)C(=O)[C@]31C	USP17 block 61
Cc1ccccc1NC(=O)CC1C(=O)N(C2CCCC2)c2nc3ccccc3n21 (stereo unspecified)	USP30 inh 30
CC1Oc2ccccc2C(=O)N(Cc2ccccc2F)C1=O (stereo unspecified)	none
CC(C)(C)c1ccc(C(=O)Nc2ccc([C@@H](O)[C@H]3COCC(=O)N3)cc2)cc1	USP28 inh 47
CCOc1ccccc1NC(=O)Cn1c(=O)n(CCCC(=O)N2CCc3ccccc3C2)c(=O)c2ccccc21	USP30 inh 44.8
O=C1Cc2cc(S(=O)(=O)N3CCC([C@@H]4NC(=O)N[C@H]5OCCC[C@H]54)CC3)ccc2N1	none
COc1cccc(OCCCSc2nc3ccccc3[nH]2)c1	USP28 inh 40.9
CCOC(=O)N1CCN(S(=O)(=O)c2ccc(C(=O)Nc3ccc(OCC)cc3)cc2)CC1	none
Cc1cn2c(S(=O)(=O)N3CCCCC3)c(C(C)C)nc2s1	none
COc1ccc(CNC(=O)CN2C(=O)C(C)=C(c3ccc(C)cc3)S2(=O)=O)cc1	USP28 inh 58
COc1cccc(-n2cnc3cc(C(=O)NCc4ccncc4)ccc3c2=O)c1	USP30 inh 31.0
CC1=C(c2ccccc2)S(=O)(=O)N(CC(=O)Nc2cccc(F)c2)C1=O	none
O=C(Cn1c(=O)n(CCC(=O)N2CC=C(c3ccccc3)CC2)c(=O)c2ccccc21)NCc1ccco1	USP17 block 63
Cc1ccc(NC(=O)c2ccc(C)c(C)c2)cc1C	USP28 inh 40
O=C(c1ccc(F)cc1Cl)N1CCN(C(=O)c2cnn3ccccc23)CC1	none
CS(=O)(=O)c1ccc(NC(=O)c2cc(=O)[nH]c3ccccc23)cc1	none
Cc1ccc(C(=O)NCc2ccc(C(=O)Nc3cccc(C)c3)o2)cc1	USP30 inh 44, USP17 block 60
Cc1cc(OCC(=O)Nc2ccc(C#N)cc2)nc(-c2ccc(F)cc2)n1	none
O=C(c1cc(Cl)cc(Cl)c1)N1CC(c2nc(-c3cccnc3)no2)C1	USP30 inh 30
CCn1cc(S(=O)(=O)NCc2cc(F)cc(F)c2)c2cccnc21	USP17 block 37
Cc1cc(NC(=O)CSc2nnc(CNC(=O)COc3ccc(Cl)cc3)o2)no1	none
CCCC(=O)c1c[nH]c(C(=O)NCc2ccc(F)cc2)c1	USP17 block 68.9, USP28 inh 34.7
COc1cc(NC(=O)c2cc(-c3ccncc3)n(-c3ccccc3)n2)cc(OC)c1	USP28 inh 40
Cn1cnnc1-c1cccc(NC(=O)Nc2cccc3ccccc23)c1	USP17 block 42
CCCc1nc2sc3c(NCCN4CCOCC4)ncnc3c2c2c1CCC2	USP28 inh 80
CN1CCN(c2ncnc3c2oc2ccc(Cl)cc23)CC1	OTUD3 inh 88
CCOc1c(C)cc(S(=O)(=O)Nc2ccc3c(c2)N(C(C)=O)CC3)cc1C	USP17 block 68 (no result: USP30 inh, USP28 inh)
CNc1nc2c(c(=O)n1C)CN(C(=O)Nc1cccc3ccccc13)CC2	OTUD3 inh 59, USP17 block 71, USP28 inh 43
Cc1nc(CO[C@H]2CN(C(=O)c3cccn3C)[C@@H]3COC[C@H]23)cs1	none
Cc1ccc(NC(=O)CSc2nnc(-c3cnccn3)n2Cc2ccco2)cc1	USP17 block 53 (no result: USP30 inh, USP28 inh)
N#Cc1cccc(NC(=O)Cc2csc3nc(-c4ccccc4)cn23)c1	none
COc1ccc(Cn2ccc3nc(N4CCOCC4)c(C#N)cc3c2=O)cc1	USP30 inh 54, USP17 block 68, USP28 inh 31
CC1CCCN(S(=O)(=O)c2ccc(-n3cnc(C(=O)N4CCCCC4)c3)nc2)C1 (stereo unspecified)	none
CCOc1ccccc1NC(=O)Nc1nnc(CC(=O)N2CCCCC2)s1	none
O=C(Nc1nc2c(s1)CCC2)C1CCN(S(=O)(=O)c2ccc3c(c2)CCCC3)CC1	USP28 inh 50
Cn1ccc(-c2nc3ccccc3[nH]2)n1	none
Cc1ccc(-c2nn(-c3ccc(F)cc3)c3c2cnc2cc4c(cc23)OCCO4)cc1	none
O=C(NCc1ccco1)C1CCN(c2cncnc2N2CCCC2)CC1	none
CN1CC2CN(C(=O)c3cccc(C#N)c3)CCN2Cc2ccccc21 (stereo unspecified)	none
Cc1ccc(CN2CCOCC3(CC(Cn4cnnc4)CO3)C2)s1 (stereo unspecified)	none
O=S(=O)(c1ccc2nc(NCc3cccnc3)cnc2c1)N1CCCCC1	none
O=C(NCCc1cccc(Cl)c1)c1ccc(-c2ccccc2)cc1	none
Cc1nc(Cn2cc(-c3nc(C(=O)NC4CC4)c4ccccn34)nc2C)cs1	none
Cc1sc2ncnc(SCC(=O)c3cc(C)n(Cc4ccco4)c3C)c2c1C	USP17 block 39
COc1ccc(CSc2nnc(-c3ccccn3)n2-c2ccc(OC)cc2)cc1	USP30 inh 37.6
Cn1c(COc2cccc3cccnc23)nnc1SCC(=O)c1ccc(Cl)cc1Cl	USP28 inh 37
COc1ccc(NC(=O)c2cc3c(CO)cnc(C)c3oc2=Nc2cccc(F)c2)c(OC)c1	USP30 inh 33
CC(=O)c1ccc(NC(=O)CC2COc3ccccc3NC2=O)cc1 (stereo unspecified)	none

Source: PubChem (Buhrlage Lab, Dana-Farber Cancer Institute and Novartis Institutes for BioMedical Research (Cambridge, Mass))
